Bioassay records as filed in PubChem BioAssay.
HSF1 inhib = HSF1 inhibition. NIH3T3-HGL HSE-luciferase, MG132-induced, luminescence 8 h; hits give low values. 300,000 compounds, 0.77% hits. activity change, negative = inhibition, % at 7.5 µM (by protocol);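 active means more than half of replicate wells show activity change below -50%, luminescence cut by over half; inconclusive means some wells, but at most half, below -50%; inactive means no replicate well below -50%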;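 further: luciferase reports HSF-1 transcriptional activity via heat shock element; 0% = median of DMSO wells and -100% = zero luminescence signal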
HSF-1 act = increases HSF-1 driven luciferase reporter signal | NIH3T3-HGL HSF-1 luciferase reporter, MG132, 8 h; 100% = twice DMSO control signal | activation, % at 9 µM | 300,000 compounds, 1.7% hits;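 active means mean replicate activation of at least 50% with a set share of replicates each reaching 50%; inconclusive means only one of those two conditions met; inactive means mean below 50% and too few replicates reaching it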;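 further: 0% = median of the neutral control wells and 100% = twice that signal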
TWEAK Fn14 block = inhibitors of TWEAK-Fn14 interaction signaling. TWEAK-stimulated Fn14 reporter cells, luciferase luminescence, 8 h. inhibition, % at 10 µM. 360,000 compounds, 2% hits; in the data active means inhibition above about 50%
LGR2 inh = inhibitors of bursicon-induced Drosophila LGR2 receptor cAMP signaling | HEK293 LGR2, CRE-luciferase, bursicon-stimulated, 4 h | inhibition, % at 9.99 µM | 380,000 compounds, 0.35% hits | AID 720647;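 active means drop in luminescence signal, shown as inhibition above about 50% in the replicate tests, limit read from the data, passing the limit was not always enough; inconclusive means probably only some replicates passing the limit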;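 further: agonist challenge used bursicon conditioned medium at about half maximal strength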
LMP1 NFkB inh = Epstein-Barr LMP1 NF-kappaB reporter inhibition | AID 504558 | 350,000 compounds, 0.69% hits | inhibition, % at 12.5 µM | LMP1-induced NF-kappaB luciferase reporter cells, luminescence; in the data active means inhibition above about 41%; inconclusive means no clear call, values can overlap the other calls;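 further: 0% = neutral control wells and 100% = reference inhibitor control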
TROY NFkB inh = inhibitors of TROY-dependent NF-kB signaling. 360,000 compounds, 0.98% hits. AID 1347056. inhibition, % at 10 µM. Q293 LMP1-TROYcd NF-kB luciferase reporter, 4 h;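 active means compounds whose plate-normalised and pattern-corrected inhibition of the luciferase reporter signal at the single screening dose is 50% or more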
* hit, by the source's call; u = inconclusive; x = not tested or not shown. The list is not random: actives were taken first. Their share in the collection is about 3.6%.

SMILES	HSF1 inhib	HSF-1 act	TWEAK Fn14 block	LGR2 inh	LMP1 NFkB inh	TROY NFkB inh
COCCn1c(C)cc(C2=NNC(=Nc3ccccc3)SC2)c1C	-40	-39	76*	x	3	82*
COc1ccc(CN(C)C[C@@H]2OCCCC[C@H](C)Oc3ccc(NS(=O)(=O)c4c(C)noc4C)cc3C(=O)N([C@@H](C)CO)C[C@H]2C)cc1	x	x	x	6	x	x
CC=Cc1ccc2n(c1=O)C[C@@H]1[C@@H](CO)[C@H](C(=O)NCc3ccncn3)N(C(=O)NC3CCCC3)[C@H]21 (mixture of isomers)	x	x	x	-17	x	x
COc1cccc(C(=O)Nc2ccc3c(c2)C(=O)N(CCC(=O)O)C3=O)c1	-1	-7	18	2	-1	12
CC(NC(=O)CNC(=O)OCc1ccccc1)C(=O)N1CC(O)CC1C(=O)OCc1ccccc1 (stereo unspecified)	1	-6	0	x	65*	14
CN1C(=O)C(C)(C)c2cc(S(=O)(=O)N(C)Cc3ccccc3)ccc21	1	5	20	-8	3	12
CC(C)(C)c1ccc(C(=O)N2CCC(=O)N(C(CO)Cc3ccccc3)CC2)cc1 (stereo unspecified)	-40	-53	7	-4	78*	-32
NC(=O)Cc1ccc(Nc2nnc(-c3ccccc3)c3ccccc23)cc1	x	x	-12	12	-49	-8
CCn1c(SCCOc2ccc(Cl)cc2)nnc1-c1cccs1	19	61*	0	x	9	4
CC(C)C[C@@H](CN1CCCC1CN1C(=S)NC[C@@H]1Cc1ccc(O)cc1)N1C[C@H](Cc2ccc(O)cc2)N(CCc2ccccc2)C1=S (stereo partly specified)	x	x	65*	6	7	25
CCCOc1ccc2cc(-c3ccccn3)c(=O)oc2c1	-34	-42	93*	88*	61*	64*
C[C@@H](O)C#Cc1cnc2c(c1)C(=O)N([C@@H](C)CO)C[C@H](C)[C@@H](CN(C)C(=O)Nc1ccc(C(F)(F)F)cc1)O2	x	x	x	1	x	x
Cc1cc(=O)oc2c(C)c(OC(C)C(=O)NCC(O)c3ccccc3)ccc12 (stereo unspecified)	15	51*	-21	6	6	-11
CN(CC(=O)NCc1cccnc1)S(=O)(=O)c1ccc2c(c1)c(=O)n(C)c(=O)n2C	-86*	-89	11	2	-6	3
Clc1cccc(/C=N\Nc2nccs2)c1	103	143*	1	x	-33	-28
Cc1noc(C)c1S(=O)(=O)Nc1ccc2c(c1)C(=O)N([C@@H](C)CO)C[C@@H](C)[C@@H](CN(C)C(=O)c1ccncc1)OCCCC[C@@H](C)O2	x	x	x	4	x	x
O=C(N[C@H]1CC[C@H](CCn2cc(C3(O)CCCC3)nn2)O[C@H]1CO)C1CCOCC1	x	x	x	25	x	x
CO[C@H]1CN(C)C(=O)c2cc(NC(=O)C3CC3)ccc2OC[C@@H](C)N(Cc2ccc(F)cc2)C[C@@H]1C	x	x	x	5	x	x
COc1cccc(CNc2ccc(Br)cn2)c1O	181	272*	26	x	-17	-44
Cc1nc(SCC(=O)Nc2nccs2)c(C#N)c(C)c1C	x	x	76*	-22	u	73*
O=C1/C(=C\c2cc([N+](=O)[O-])ccc2O)SC(=S)N1Cc1ccc(Cl)cc1	11	19	72*	15	-3	53*
CS(=O)(=O)c1ncc(Cl)c(C(=O)Nc2ccc(OC(F)F)cc2)n1	-91*	-91	70*	4	u	57*
Cc1cc(NC(=O)Nc2cccc([N+](=O)[O-])c2)no1	-2	13	-7	3	-7	-21
C[C@H]1CN([C@@H](C)CO)C(=O)c2cc(NC(=O)Cc3cn(C)c4ccccc34)ccc2O[C@H]1CN(C)C(=O)NC1CCCCC1	x	x	x	-4	x	x
CO[C@@H]1CN(C)C(=O)c2ccc(NS(=O)(=O)CC(F)(F)F)cc2OC[C@@H](C)NC[C@@H]1C	x	x	x	-2	x	x
SMILES	HSF1 inhib	HSF-1 act	TWEAK Fn14 block	LGR2 inh	LMP1 NFkB inh	TROY NFkB inh
CCOC(=O)c1sc(NC(=O)CSc2n[nH]c(-c3ccccc3)n2)c(C#N)c1C	u	-59	-8	x	-3	65*
Cc1noc(C)c1NC(=O)N(C)C[C@H]1OCCCC[C@H](C)Oc2ccc(NC(=O)c3ccccc3)cc2C(=O)N([C@H](C)CO)C[C@@H]1C	x	x	x	3	x	x
Cc1cc(C(=O)OCC(N)=O)c(C)n1-c1ccccc1	13	42	-17	-19	-10	-13
CC(=O)Nc1c(C(=O)N2CCCCCC2)cnn1-c1ccccc1	-1	13	-1	9	79*	-11
CN(C)C(=O)c1ccc(-c2ccc3c(c2)[C@@H]2[C@@H](CCN2S(=O)(=O)c2cn(C)cn2)[C@H](CO)N3)cc1	x	x	x	-10	x	x
O=C(CCl)NC(Cc1ccccc1)c1ccccc1 (stereo unspecified)	-85*	-88	53*	15	0	-23
CCC(=O)N(C)C[C@@H]1Oc2ncc(C#CC(C)(C)O)cc2C(=O)N([C@@H](C)CO)C[C@H]1C	x	x	x	1	x	x
N=C1S/C(=C\c2ccco2)C(=O)N1c1nccs1	113	98*	9	-1	-4	16
COc1cc2cc(C(=O)N3CCN(c4ccccc4OC)CC3)[nH]c2cc1OC	1	3	2	25	53*	11
COc1cccc(NC(=O)N2CC3(C2)[C@H](c2ccccc2)[C@H](CO)N3C(=O)C2CCCC2)c1	x	x	x	-23	x	x
CC(Cc1cccs1)NC(=O)Nc1ccccc1 (stereo unspecified)	3	-15	-7	-25	1	-30
Cc1cc(/C=C2/NC(=O)N(Cc3ccccc3F)C2=O)c(C)n1C	8	14	11	15	-3	14
CCc1ccn2cc(-c3cc(-c4ccccc4)no3)nc2c1	-69*	-74	106*	103*	70*	87*
C[C@@H]1CN([C@H](C)CO)S(=O)(=O)c2ccc(/C=C/c3ccccc3)cc2O[C@H]1CN(C)Cc1cccnc1	x	x	x	42	x	x
COc1ccc(NC(=O)C=C(C)C)cc1Cl	x	x	-20	-20	-4	-39
O=C(NNS(=O)(=O)c1ccc(F)cc1)c1ccc(S(=O)(=O)N2CCCCC2)cc1	-4	-6	2	0	5	-14
O=C(c1n[nH]c2ccccc12)N1CCOCC1	-4	2	-9	5	-49	1
Cc1noc(C)c1NC(=O)NCC[C@H]1CC[C@H](NC(=O)c2ccccc2)[C@H](CO)O1	x	x	x	-7	x	x
CCN1CCSc2ccc(C(=O)NCc3ccc(OC(C)C)cc3)cc21	60	77*	-6	4	7	-3
CC1=NNC(=O)C1C(c1ccccc1)C1C(=O)NN=C1C (stereo unspecified)	84	128*	x	x	x	x
C[C@H]1CN([C@@H](C)CO)C(=O)c2cc(NS(C)(=O)=O)ccc2O[C@H]1CN(C)S(=O)(=O)c1ccc(Cl)cc1	x	x	x	7	x	x
COc1cc(NC(=O)CSc2c3c(nc4ccccc24)CCC3)cc(OC)c1OC	31	35	9	11	-5	-1
c1ccc(-c2cc(-c3nnc4n3N=C(c3ccc5ccccc5c3)CS4)[nH]n2)cc1	9	-6	68*	0	0	6
O=C(C[C@@H]1C[C@@H]2c3cc(NC(=O)Nc4ccc(F)cc4)ccc3O[C@@H]2[C@@H](CO)O1)NCC1CC1	x	x	x	-2	x	x
CCn1c(O)c(/C=C2\C=Nc3ccccc32)sc1=O	25	74*	-25	-110	-61	-66
